Test results: PubChem BioAssay AID504832 (National Center for Advancing Translational Sciences (NCATS), 2011)
The whole screen tested about 310,000 compounds, of which about 18,000 (5.8%) were called active. Roughly 22% stayed inconclusive and do not appear here. Calls come from the whole dose curve; as a rule, active = well fitted inhibition curve with a large enough effect; inconclusive = small, poorly fitted or top-dose-only effect, or another doubt; inactive = no such curve, though single readings can be large or run the other way. For the sample, actives were picked, then their nearest neighbours and some compounds at random.

assay: Primary qHTS for delayed death inhibitors of the malarial parasite plastid, 48 hour incubation; conditions: P. falciparum luciferase growth in erythrocytes; series mostly up to 28.7 µM; activity change, negative = inhibition: at the top concentration
Summary of the method: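 In quantitative HTS format, infected erythrocytes bearing luciferase-reporter parasites were treated for a single generation at 37 C. Luminescence after adding detection reagent served as the growth measure.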
% is set by controls: 0 for no effect and ±100 for the full control effect; potency is the fitted concentration of half-maximal effect.

Row | SMILES | activity change, negative = inhibition | Potency
1 | C#CCOCCOCCOCCNc1nc(N2CCN(C(=O)CCCCCCCCCCNC(=O)[C@H]([C@@H](C)CC)n3cc(CCCCN=C(N)N)nn3)CC2)nc(N2CCN(C(=O)CCCCCCCCCCNC(=O)[C@H](CO)n3cc(CCCSC)nn3)CC2)n1 | – | 0.329 µM (active)
2 | CCCn1c(N)c(C(=O)CSc2nc3ccccc3c(=O)n2-c2ccc(OC)cc2)c(=O)[nH]c1=O | 0% (inactive) | –
3 | Cc1ccc(C)c(NS(=O)(=O)c2c(C)[nH]c(C)c2C(=O)N2CCCCC2)c1 | -9.06% (inactive) | –
4 | COc1ccc(C(C(=O)NC2CCCCC2)N(C(=O)c2snc(C(N)=O)c2N)c2ccccc2OC)cc1 (stereo not given) | – | 14.7 µM (active)
5 | O=C(Nc1cccc(Cl)c1)C1CCCN(c2cnccn2)C1 (stereo not given) | 3.85% (inactive) | –
6 | CCN(c1ccc2c(c1)OCO2)S(=O)(=O)c1cc(Br)cc2c1N(C(=O)C1CC1)CC2 | – | 1.47 µM (active)
7 | COC(=O)C(NC(=O)c1ccc(OC)cc1)(Nc1ncc(S(=O)(=O)c2ccc([N+](=O)[O-])cc2)s1)C(F)(F)F (stereo not given) | – | 8.28 µM (active)
8 | COC(=O)c1ccc(C23CC4(C2)[C@H](CN(Cc2cccnc2)[C@@H]4c2ccccc2)C3c2ccc(Cl)nc2)cc1 (stereo not given in full) | – | 10.4 µM (active)
9 | Cc1cccc(C(=O)OC(C)CN2CCCC2)c1 (stereo not given) | -4.2% (inactive) | –
10 | CC(Cc1ccccc1)C(=O)N(C)Cc1ccccc1 (stereo not given) | 8.7% (inactive) | –
11 | COc1cccc(NC(=O)c2nn(-c3ccc(OC)cc3OC)c(=O)c3ccccc23)c1 | 21.4% (inactive) | –
12 | CCOc1ccc(/C=C/C(=O)N(CC)CC(=O)NCc2cccs2)cc1OC | -15.4% (inactive) | –
13 | O=C(CSc1ccc2nnc(-c3ccccc3)n2n1)N1CCCc2ccccc21 | – | 13.1 µM (active)
14 | O=C(COc1cccc(Cl)c1)NCc1ccccc1 | 10.5% (inactive) | –
15 | COC(=O)C1=C(C)N(C)C(=S)NC1c1ccccc1 (stereo not given) | 29.7% (inactive) | –
16 | CCOC(=O)CN1CCC(c2ccccc2)CC1 | -10.5% (inactive) | –
17 | CC(CCc1ccccc1)NCC(O)c1cccc([N+](=O)[O-])c1 (stereo not given) | – | 0.233 µM (active)
18 | Cc1ccc(CN(CC(=O)NC2CCCCC2)C(=O)c2csnn2)cc1 | 18.1% (inactive) | –
19 | Cc1cccc(NC(=S)NCCc2ccc(Cl)cc2)c1C | – | 2.94 µM (active)
20 | CS(=O)(=O)Nc1ccc(C2=NN(S(C)(=O)=O)C(c3cccs3)C2)cc1 (stereo not given) | 161% (inactive) | –
21 | Cc1ccc(Cl)cc1N1CCN(C(=O)c2cccc3c(=O)c(C)c(-c4ccccc4)oc23)CC1 | – | 9.28 µM (active)
22 | Cc1ccc(NC(=O)Cc2nnc(SCC(=O)Nc3nncs3)n2C)cc1 | 4.96% (inactive) | –
23 | CCOc1ccc(S(=O)(=O)Nc2cccc(C(=O)NCC3(N4CCCCC4)CCCCC3)c2)cc1 | – | 14.7 µM (active)
24 | CC1Sc2ccc(S(=O)(=O)CCC(=O)NCc3ccccc3Cl)cc2NC1=O (stereo not given) | 8.76% (inactive) | –
25 | COc1cc(C(CCN2CCN(c3ccccc3)CC2)c2c(OC)cc(OC)c3ccc(=O)oc23)cc(OC)c1OC (stereo not given) | – | 13.1 µM (active)
26 | Cc1cccc(Nc2nnc(SCC(=O)c3c(N)n(C4CC4)c(=O)[nH]c3=O)s2)c1C | – | 11.7 µM (active)
27 | CCOc1ccc(C(=O)CCC(=O)NC2=NCCS2)cc1 | -20.4% (inactive) | –

Row | SMILES | activity change, negative = inhibition | Potency
28 | FC(F)(F)Oc1ccc(NC(=S)NCc2ccccc2)cc1 | 16.6% (inactive) | –
29 | C/C(=N\NC(=O)c1cc(-c2ccc(O)cc2)nc2ccccc12)c1cccnc1 | -9.54% (inactive) | –
30 | CCCn1c(=N)n(CC(=O)c2ccc(Cl)c(Cl)c2)c2ccccc21 | – | 7.38 µM (active)
31 | Cc1occc(=O)c1OCc1ccc(F)cc1 | 30.1% (inactive) | –
32 | Cc1ccc2c(c1)N(CC(=O)N1CCC(O)CC1)C(=O)CO2 | 6.39% (inactive) | –
33 | CC(OC(=O)CCCOc1ccccc1)C(=O)Nc1ccc(Cl)cn1 (stereo not given) | -23.3% (inactive) | –
34 | CCOC(=O)Cn1c(O)c(N=NC(=O)CNC(=O)Cc2ccccc2)c2ccccc21 | 23.2% (inactive) | –
35 | COc1cccc2sc(N(CCCN(C)C)C(=O)CCS(=O)(=O)c3ccccc3)nc12 | 22.4% (inactive) | –
36 | CC(=O)Nc1ccc(-c2nc3ccccc3o2)cc1 | 292% (inactive) | –
37 | COc1ccc(/C(C)=N\NC(=O)c2ccc(-c3ccccc3)cc2)c(F)c1 | 9.06% (inactive) | –
38 | Cc1c(C(=O)NCCN(C)C)oc2ccc(S(=O)(=O)N3CCCC3)cc12 | -9.73% (inactive) | –
39 | CCn1cc(CN2CCC(n3nccc3NC(=O)CCCc3ccccc3)CC2)c(C)n1 | -0.875% (inactive) | –
40 | S=C(Nc1cccc(Br)c1)N1CCn2cccc2C1c1cccnc1 (stereo not given) | – | 11.7 µM (active)
41 | COC(=O)c1c(C)[nH]c(C(=O)/C=C/c2ccc(Cl)cc2)c1C | – | 4.65 µM (active)
42 | COc1ccc(/C(C)=N/NC(=O)c2ccc3nc[nH]c3c2)cc1 | 2.07% (inactive) | –
43 | Cc1ccc(NC(=O)C2CCCN2C(=O)OCc2ccccc2)cc1C (stereo not given) | -6.37% (inactive) | –
44 | Cc1ccc(-c2nnc(Nc3ccc(C(=O)N(C)C)cc3)c3ccccc23)cc1S(N)(=O)=O | – | 9.28 µM (active)
45 | O=C(COC(=O)C1CCN(S(=O)(=O)c2ccc3c(c2)OCCO3)CC1)Nc1ccccc1OC(F)F | 18.8% (inactive) | –
46 | O=C(NCc1cccnc1)c1cc(S(=O)(=O)N2CCOCC2)c(Cl)cc1Cl | 0.602% (inactive) | –
47 | COc1cccc(NC(=O)CSc2nnc(-c3cccnc3)o2)c1 | 27.1% (inactive) | –
48 | Cc1ccc(NC(=O)COc2ccc(-n3ccnc3)cc2)cc1Cl | – | 9.28 µM (active)
49 | CS(=O)(=O)N1CCN(C(=O)CSc2ccccc2)CC1 | 14.8% (inactive) | –
50 | Cc1onc(-c2ccccc2)c1C(=O)N1CCOCC1 | 12.5% (inactive) | –
51 | CCOC(=O)c1ccc(NC(=O)CSc2ncccn2)cc1 | 27.1% (inactive) | –
52 | N#Cc1cccc(NC(=O)CN2CCCCCC2)c1 | -0.588% (inactive) | –
53 | Cc1ccc(C(CC(=O)O)Nc2nc(N3CCCCC3)nc(N3CCCCC3)n2)cc1 (stereo not given) | 6.41% (inactive) | –
54 | O=C(O)/C=C/c1ccc(OCCCF)cc1 | 16.3% (inactive) | –

Row | SMILES | activity change, negative = inhibition | Potency
55 | O=S1(=O)N=C(N(CCO)/N=C/c2ccccc2F)c2ccccc21 | -23.1% (inactive) | –
56 | CC(Sc1nnc(-c2cccs2)n1C1CC1)C(=O)NCC1CCCO1 (stereo not given) | 29.3% (inactive) | –
57 | CCS(=O)(=O)Nc1ccc(C2=NN(C(C)=O)C(c3cccs3)C2)cc1 (stereo not given) | -10.4% (inactive) | –
58 | COc1ccc(C(C(=O)NC(C)(C)C)N(C(=O)Cn2nnc3ccccc32)c2ccc(C(C)=O)cc2)cc1O (stereo not given) | -29.7% (inactive) | –
59 | CCOc1ccc(CC(=O)NCCS(=O)(=O)N2CCN(c3ccccc3)CC2)cc1 | -14.8% (inactive) | –
60 | COc1ccc(C2(O)C(=O)Nc3ccccc32)cc1 (stereo not given) | -1.15% (inactive) | –
61 | CCCCCn1c(=O)c(C(=O)Nc2c(C)n(C)n(-c3ccccc3)c2=O)c(O)c2ccccc21 | 122% (inactive) | –
62 | O=C(O)c1ccc(N/N=C/c2cn(-c3ccccc3)nc2-c2cccs2)cc1 | – | 0.828 µM (active)
63 | CCNC(=O)c1ccc(OCC(=O)Nc2ccc(F)cc2)c(OC)c1 | -10% (inactive) | –
64 | CC(C)Cn1c(=O)c2ccccc2n2c(CCC(=O)NCc3ccccn3)nnc12 | 13.6% (inactive) | –
65 | CCc1ccc(C(=O)N2CCN(S(=O)(=O)c3sc(C(=O)O)c(C)c3C(=O)O)CC2)cc1 | -11.1% (inactive) | –
66 | CC(=O)OC(COc1ccc(F)cc1)Cn1cnc2ccccc21 (stereo not given) | -11.7% (inactive) | –
67 | CCOC(=O)N1CCC(NC(=O)CCc2ccccc2)CC1 | -17.2% (inactive) | –
68 | COCCN1C(=O)N[C@@H](c2ccccc2)C(C(=O)OC)=C1C | 9.28% (inactive) | –
69 | Cc1cccc(N2CCN(C(C)C(=O)N3CCc4ccccc43)CC2)c1C (stereo not given) | -2.14% (inactive) | –
70 | O=C(Nc1cc(S(=O)(=O)N2CCOCC2)ccc1OCC(F)(F)F)c1ccc(N2CCCC2=O)cc1 | 4.67% (inactive) | –
71 | O=C(Nc1ncccc1O)c1ccc(S(=O)(=O)N2CCCCCC2)cc1 | – | 4.15 µM (active)
72 | C[C@H](NC(=O)c1ccccc1Cl)C(=O)OCC(=O)N1CCN(c2ccccc2)CC1 | -12.6% (inactive) | –
73 | Cc1ccc(NC(=O)CCCNC(=O)c2ccc(Cl)cc2)cc1S(=O)(=O)N1CCOCC1 | -1.73% (inactive) | –
74 | CN(C)CCCNc1c2c(c(C#N)c3nc4ccccc4n13)CCC2 | -11.5% (inactive) | –
75 | CCC1CCCCN1CCCNC(=O)Cn1nc(-c2ccccc2)ccc1=O (stereo not given) | 4.91% (inactive) | –
76 | CCOC(=O)c1c(-c2ccccc2)oc2ccc(OCC(=O)NN)cc12 | -45.7% (inactive) | –
77 | Fc1cc(Br)ccc1NC(=S)Nc1cccnc1 | 7.49% (inactive) | –
78 | COC(=O)C1=C(c2c(C)noc2C)C[C@@H]2CC[C@H]1N2C(=O)NCc1ccc2c(c1)OCO2 | -0.217% (inactive) | –
79 | Cn1nc(C(C)(C)C)c([N+](=O)[O-])c1C(N)=O | 21.4% (inactive) | –
80 | COC(=O)CCNc1ccc2c(c1)OCCO2 | 157% (inactive) | –
81 | O=C(NC1CCCCC1)c1cc([N+](=O)[O-])ccc1N1CCOCC1 | 19.6% (inactive) | –

Row | SMILES | activity change, negative = inhibition | Potency
82 | CCOC(=O)C1CCN(C(=O)C2CCCN(S(=O)(=O)c3ccc(OC)c(Cl)c3)C2)CC1 (stereo not given) | -11% (inactive) | –
83 | COc1ccc(-n2nc(C(=O)Nc3cc(OC)c(OC)c(OC)c3)c3ccccc3c2=O)c(OC)c1 | 26.5% (inactive) | –
84 | CCOCCn1c(C(C)C)nc2ccccc21 | 12.6% (inactive) | –
85 | CC(=O)c1ccc(S(=O)(=O)N2CCN(C(=O)/C=C/c3ccc4ccccc4n3)CC2)cc1 | – | 11.7 µM (active)
86 | CCc1noc(C)c1C(=O)N1CCN(S(=O)(=O)c2cccc(C(F)(F)F)c2)CC1 | 0.699% (inactive) | –
87 | O=C(CN1CCN(S(=O)(=O)c2ccc(Cl)s2)CC1)N1CCCCC1 | -8.33% (inactive) | –
88 | NC(=O)COC(=O)c1ccc2c(c1)C(=O)N(Cc1ccco1)C2=O | 13.7% (inactive) | –
89 | COc1ccc(OC)c(NC(=O)CCN2CCC(C)CC2)c1 | 19.5% (inactive) | –
90 | Cc1ccc(S(=O)(=O)N(CCCN(C)C)Cc2ccc3c(c2)OCO3)cc1 | 8% (inactive) | –
91 | Cc1cc(NC(=O)COc2ccc(Cl)cc2Cl)n(CCC#N)n1 | 59.7% (inactive) | –
92 | CCC(=O)Nc1cccc(NC(=O)c2cccnc2)c1 | 59.5% (inactive) | –
93 | CSc1ncccc1C(=O)Nc1ccc(C)cn1 | 103% (inactive) | –
94 | COc1ccccc1-c1n[nH]c2c1[C@H](C)CC[C@H]2C(C)C | 48.4% (inactive) | –
95 | CCCCn1c(=O)c(C(C)=O)c(O)c2ccccc21 | -4.84% (inactive) | –
96 | COc1ccc(C(C(=O)NC2CCCCC2)N(C(=O)Cc2c[nH]c3ccccc23)c2ccccc2)cc1OC (stereo not given) | – | 13.1 µM (active)
97 | O=C1c2ccccc2S(=O)(=O)N1Cc1c(F)cccc1Cl | -0.656% (inactive) | –
98 | Cc1ccnc(N2C(=O)c3ccc([N+](=O)[O-])cc3C2=O)c1 | -3.81% (inactive) | –
99 | CN(Cc1cccs1)C(=O)CN1C(=O)c2ccccc2S1(=O)=O | 88.3% (inactive) | –
100 | COc1ccc(CCNS(=O)(=O)c2cccc([N+](=O)[O-])c2)cc1 | -17.4% (inactive) | –
101 | O=C(COc1ccccc1Cl)N1CCCCCCC1 | -18.6% (inactive) | –
102 | O=C(CN1CCCCCC1)N1c2ccccc2Sc2ccc(C(F)(F)F)cc21 | – | 13.1 µM (active)
103 | CCN1CCN(c2ccc([N+](=O)[O-])cc2C#N)CC1 | – | 4.15 µM (active)
104 | CC(C)C(c1nnnn1Cc1ccccc1)N1CCC(C(N)=O)CC1 (stereo not given) | -13% (inactive) | –
105 | CCCOc1ccccc1C(=O)NCCCC(=O)O | 13.6% (inactive) | –
